Source: PubChem BioAssay (NCATS)
Active and inactive are the calls of the source. The call rests on the fitted dose curve; in most records, active means well fitted activation curve with a large enough effect; inconclusive means small, poorly fitted or top-dose-only effect; inactive means no such curve, though single readings can be large or run the other way.

target: Cytochrome P450 3A4 (Homo sapiens) (UniProt P08684); experiment: qHTS Assay for Activators of Cytochrome P450 3A4 (AID 885); settings: recombinant CYP3A4, Luciferin-PPXE luminescence, 60 min; series mostly up to 57.1 µM; activity change, positive = activation: at the top concentration; further: nearly all actives have a fitted effect of over 65% in size
Sequence (P08684 whole entry, looked up): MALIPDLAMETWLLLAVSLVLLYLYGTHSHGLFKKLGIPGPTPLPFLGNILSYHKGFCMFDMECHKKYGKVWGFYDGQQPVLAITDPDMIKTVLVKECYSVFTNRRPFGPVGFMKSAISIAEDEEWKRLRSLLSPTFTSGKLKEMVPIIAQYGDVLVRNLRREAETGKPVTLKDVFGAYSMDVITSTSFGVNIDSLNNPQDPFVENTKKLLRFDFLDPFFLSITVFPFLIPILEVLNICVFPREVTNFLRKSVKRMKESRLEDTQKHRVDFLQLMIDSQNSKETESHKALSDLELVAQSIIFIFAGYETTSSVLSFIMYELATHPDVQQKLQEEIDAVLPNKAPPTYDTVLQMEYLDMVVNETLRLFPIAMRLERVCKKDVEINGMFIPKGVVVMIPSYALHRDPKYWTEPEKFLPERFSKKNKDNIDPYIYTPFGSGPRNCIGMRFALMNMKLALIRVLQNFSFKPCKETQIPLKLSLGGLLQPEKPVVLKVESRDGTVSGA
Procedure: NIH Molecular Libraries Screening Centers Network [MLSCN]
NIH Chemical Genomics Center [NCGC]
The P450 gene superfamily is involved in the metabolism and clearance of xenobiotics. This assay used human CYP3A4 to measure the dealkylation of luciferin-6' phenylpiperazinylyl (Luciferin-PPXE; […]) to luciferin. The luciferin is then measured by luminescence after the addition of a luciferase detection reagent. Luciferin-PPXE concentration in the assay was equal to its KM for CYP3A4. Inhibitors and some substrates limit the production of luciferin, and decrease measured luminescence; activators increase the production of luciferin and luminescence.
NCGC Assay Protocol Summary:
Two uL of enzyme and substrate mix (final concentrations: 20nM CYP3A4, 25uM Luciferin-PPXE, 200mM KPO4) were dispensed into a white, solid bottom 1536-well microtiter plate. 23nL of compound was transferred by a pin tool. The plate was incubated at RT for 10 min. Two uL of an NADPH regeneration solution (Promega supplied reagent) was dispensed and the reaction was allowed to continue for 60 min at RT. Then the reaction was stopped by reconstituted luciferin detection buffer. After another 20 min of incubation the plate was read on the ViewLux (Perkin Elmer) at 60 sec exposure and 2x2 binning. This protocol was carried out with Promega-Glo reagents and further information can be found at http://www.promega.com/tbs/tb325/tb325.pdf. Data were normalized to the to AC100 inhibition (57 uM ketoconazole).
Keywords: P450, CYP2D6, Luciferase, MLSMR, MLSCN, NIH Roadmap, qHTS, NCGC

| SMILES | activity change, positive = activation |
| --- | --- |
| C=CCc1cc(OC)c2c(c1OC)OCO2 | -90.1% (inactive) |
| C=C(CO)C1Cc2c(ccc3c2OC2COc4cc(OC)c(OC)cc4C2C3=O)O1 (stereo not given) | -72.9% (inactive) |
| [O-]/[N+](=N\O)c1ccccc1 | -37.5% (inactive) |
| COc1cc2c(cc1OC)[C@@H]1C(=O)c3ccc(OC)c(CC=C(C)C)c3OC1CO2 (stereo not given in full) | -78.7% (inactive) |
| COC(=O)[C@@H]1[C@@H](O)[C@@]2(O)c3c(OC)cc(OC)cc3O[C@@]2(c2ccc(OC)cc2)[C@H]1c1ccccc1 | -35.6% [at 11.4 µM] (inactive) |
| C=CCn1c(=O)n(CC=C)c(=O)n(CC=C)c1=O | -73.1% (inactive) |
| Cc1c2ccccc2c(C)c2c1ccc1ccccc12 | -48.2% (inactive) |
| NC(N)=Nc1ccc2[nH]c3c(c2c1)C[C@]1(O)[C@@H]2Cc4ccc(O)c5c4[C@]1(CCN2CC1CC1)[C@H]3O5 | -74.2% (inactive) |
| CCCC/C(C)=C/[C@@H](NP(=O)(c1ccccc1)c1ccccc1)c1ccccc1 | -92.9% (inactive) |
| CC(=O)OC1CCC2C3CCc4cc(O)ccc4C3CCC12C (stereo not given) | -63.8% (inactive) |
| C=C(CC1(C(C)NP(=O)(c2ccccc2)c2ccccc2)CC1)c1ccccc1 (stereo not given) | -73.6% (inactive) |
| c1cc(Cc2cnc[nH]2)ccn1 | -110% (inactive) |
| C[C@H]1CCCC=CC2C[C@H](O)C[C@@H]2[C@H](O)/C=C\C(=O)O1 (stereo not given in full) | -36.1% (inactive) |
| COC(=O)[C@@]1(Cc2ccc(F)cc2)[C@H]2c3cc(C(=O)N(C)C)[nH]c3C[C@H]2CN1C(=O)c1ccccc1 | -95.7% (inactive) |
| CNC[C@H](O)c1ccc(OC(=O)C(C)(C)C)c(OC(=O)C(C)(C)C)c1 | -59.1% [at 25.6 µM] (inactive) |
| COCOc1ccc(Br)cc1C(=O)/C=C\c1ccc2c(c1)OCO2 | -91.5% [at 11.4 µM] (inactive) |
| CC(=O)[O-].CC(=O)[O-].O.O.[Cd+2] | -31.5% (inactive) |
| C[C@@H](Cc1cccc(C(F)(F)F)c1)NCCCc1ccccc1 | -68.5% (inactive) |
| CCCN1[C@@H]2C[C@@H](O)CC[C@@H]2C[C@H]1C(=O)OC | -45.5% (inactive) |
| CN(CCC(N)CC(=O)NC1C=CC(n2ccc(N)nc2=O)OC1C(=O)O)C(=N)N (stereo not given) | -69.8% (inactive) |

| SMILES | activity change, positive = activation |
| --- | --- |
| [Cd+2].[Cl-].[Cl-] | -39.2% (inactive) |
| Cc1ccc2ccc3cccc4ccc1c2c34 | -65.4% (inactive) |
| Cc1cc(C)c(N)cc1C | -38.3% (inactive) |
| COC(=O)[C@]1(C)C[C@H]1[C@H](NP(=O)(c1ccccc1)c1ccccc1)c1ccccc1 | -42.9% (inactive) |
| Clc1ccc(C(c2ccc(Cl)cc2)n2cc[n+](C[C@@H](OCc3ccc(Cl)cc3Cl)c3ccc(Cl)cc3Cl)c2)cc1 | -63.8% (inactive) |
| C[C@H](N)c1cccc(Cl)c1Cl | -61.1% (inactive) |
| CC(=O)[C@@H]1CC[C@@H]2[C@@H]3CC=C4C[C@H](OS(=O)(=O)O)CC[C@@]4(C)[C@H]3CC[C@]21C | -36.2% (inactive) |
| C=CC(=O)OCC(CO)(COC(=O)C=C)COC(=O)C=C | -82% (inactive) |
| COc1cc2c(cc1OC)C1C(=O)c3c(O)cc4c(c3OC1CO2)C=CC(C)(C)O4 (stereo not given) | -86.1% (inactive) |
| CCC1C(=O)OC[C@H]1Cc1cncn1C (stereo not given in full) | -68.1% (inactive) |
| CCCCCCCCCc1ccc(OCCOCCOCCOCCOCCOCCOCCOCCOCCO)cc1 | -79.6% (inactive) |
| Cc1c(N=C=O)cccc1N=C=O | -59.8% (inactive) |
| CCCCCCCC/C=C\CCCCCCCC(N)=O | -30.4% (inactive) |
| COC(=O)[C@H]1C[C@H]2CC[C@H](O)C[C@H]2N1CC1CC1 | -34.9% (inactive) |
| BrC1C(Br)C(Br)C(Br)C(Br)C1Br (stereo not given) | -53.1% (inactive) |
| CC1(C)C(C(Cl)Cl)C2(Cl)C(Cl)C(Cl)C1(Cl)C2(Cl)Cl (stereo not given) | -86.4% (inactive) |
| CCCN1CCc2cccc3c2[C@@H]1Cc1ccc(O)c(O)c1-3 | -34.5% (inactive) |
| Cc1cccc2c3c(ccc12)C1=C(C(=O)C3=O)C(C)CO1 (stereo not given) | -32.4% (inactive) |
| O=C1c2c(O)ccc([N+](=O)[O-])c2C(=O)c2c([N+](=O)[O-])ccc(O)c21 | -97.9% (inactive) |
| CC(C)CC(C)Nc1ccc(Nc2ccccc2)cc1 (stereo not given) | -58.5% (inactive) |
